SARS PLpro yeast: blocks SARS-CoV papain-like protease in a yeast assay; Potency, µM (titrated, usually from 32.9 µM), most hits filed as activators; S. cerevisiae expressing SARS-CoV PLpro, growth rescue; 0.19% of 330,000 active; note: nearly all actives have a fitted effect of over 55% in size
NS1 inh: influenza NS1 inhibition; Potency, µM (titrated, usually from 46.1 µM); 0.4% of 270,000 active; note: actives are rising curves; nearly all actives have a fitted effect of over 50% in size
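Read-out: OD600 growth recovery of NS1-expressing budding yeast. Cells grown overnight at 30C in -URA glucose medium, washed, resuspended and diluted 1:100 in 2% galactose assay medium, pH 6.0. Same strain lacking NS1 served as positive control.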
Pf growth 96h: P. falciparum growth inhibition at 96 hour, primary screen for plastid delayed-death inhibitors; P. falciparum luciferase reporter growth, 96 h; Potency, µM (titrated, usually from 28.7 µM), most hits filed as inhibitors; 6.9% of 320,000 active; active = well fitted inhibition curve with a large enough effect; inconclusive = small, poorly fitted or top-dose-only effect, or another doubt; inactive = no such curve, though single readings can be large or run the other way
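Readout is luminescence from an integrated firefly luciferase in P. falciparum. Red cells, 2% hematocrit and 0.05% parasitemia final, were cultured with compound through two parasite generations (96 hours) at 37 C, 5% CO2.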
Pf growth 48h: P. falciparum growth inhibition at 48 hours (one generation); P. falciparum luciferase growth in erythrocytes, 48 h; Potency, µM (titrated, usually from 28.7 µM), hits mostly inhibitors; 5.9% of 310,000 active; AID 504832; active = well fitted inhibition curve with a large enough effect; inconclusive = small, poorly fitted or top-dose-only effect, or another doubt; inactive = no such curve, though single readings can be large or run the other way
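Compounds are pin-transferred into medium, infected erythrocytes (2% hematocrit, 0.1% parasitemia final) are added, and plates sit one parasite generation at 37 C in 5% CO2. Detection reagent is then added and luminescence measured.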
Shiga toxin inh: inhibitors of Shiga toxin in Vero cells; 9.2% of 290,000 active; AID 2315; inhibition, % at 38.7 µM; Vero cells, Shiga toxin protein synthesis inhibition reporter; in the data active = inhibition mostly above about 28%, no sharp cut-off; inactive = mostly below about 43%
CHX counter: affects cycloheximide protein synthesis inhibition readout, counter-screen; cell reporter, cycloheximide protein synthesis inhibition counterscreen; max response, %; 12% of 300,000 active; in the data active = max response mostly above about 13%, no sharp cut-off; inactive = mostly below about 14%; note: read at 38.3 µM for the half of the compounds with a filed dose
Numbers stand for hits; . = inactive; ? = inconclusive; / = no result given; + = active, no number. A selection: hits, their analogues and other compounds. The true share with any hit is near 21%. Unless noted, calls come from the whole dose curve.

SMILES	SARS PLpro yeast	NS1 inh	Pf growth 96h	Pf growth 48h	Shiga toxin inh	CHX counter
CN1CCN(c2ccc(S(=O)(=O)N3CCCCC3)cc2NC(=O)Cc2ccc(Cl)cc2)CC1	.	.	?	?	.	.
COc1ccccc1Nc1ccc([N+](=O)[O-])cc1N	.	.	.	.	.	.
CCOC(=O)C(C)N1N=C(/C=C/c2ccc(C)cc2)CCC1=O (stereo not drawn)	.	.	?	.	.	.
Cc1cccc(NC(=O)NCC(c2ccc(F)cc2)N2CCN(C)CC2)c1 (stereo not drawn)	.	.	?	?	.	19
COc1ccc(OCCNC(=O)C(c2ccccc2)c2ccccc2)cc1	.	.	.	10µM	.	.
CC(=O)N1CC(C)Sc2ccc(S(=O)(=O)NCCc3ccc(C)cc3)cc21 (stereo not drawn)	.	.	?	.	.	.
COCCn1c(COc2ccc(C)cc2)nc2ccccc21	.	.	?	.	71	42
CC(C)(C)S(=O)(=O)c1cnc2c(-c3ccc(Cl)cc3)cnn2c1N	.	.	.	.	.	.
CCOCCCNC(=O)C(NC(=O)c1ccccc1O)c1ccc(Cl)cc1 (stereo not drawn)	.	/	?	.	.	.
COc1cccc(CN2CCN(Cc3cccn3-c3cccnc3)CC2CCO)c1 (stereo not drawn)	.	.	.	?	.	.
COc1cc2c3c(c1)c(C1=NC(=S)NC1=O)c(O)n3C(C)(C)C=C2C	.	.	.	/	.	21
O=C(Nc1ccccc1)Nc1cccc(-c2nnco2)c1	.	.	.	.	48	20
Cc1cc(NC(=O)c2cc(C)on2)no1	.	.	/	.	.	8.4
S=C(NCCCN1CCOCC1)NC1CC1	.	.	?	.	.	.
N/C(=N\OC(=O)c1cccs1)c1cccc(Br)c1	.	.	.	.	78	39
CCC(C(=O)OC)n1cnc2c(nnn2-c2cccc(OC)c2)c1=O (stereo not drawn)	.	.	.	.	.	16.3
CCOc1ccc(N(CC(=O)Nc2ccc(C)c(Cl)c2)S(C)(=O)=O)cc1	.	.	.	.	.	24
COc1ccc(Cl)cc1S(=O)(=O)Nc1ncn[nH]1	.	.	.	.	.	.
CN(C)c1ccc(Nc2ncnc3ccc(Br)cc23)cc1	.	.	.	.	/	.
Cc1ccc(-c2nn(Cc3ccccc3)cc2C=O)cc1C	.	.	.	.	+	49
Nc1[nH]n(-c2ccccc2)c(=O)c1N=Nc1ccccc1[N+](=O)[O-]	.	.	?	/	.	13
COc1ccccc1NC(=O)Nc1nc(CC(=O)NC2CCCC2)cs1	.	/	?	?	/	/
Cc1csc(C)[n+]1CC(=O)c1ccccc1	.	.	6.6µM	?	/	.
CCN(CC(=O)NC(C)C)C(=O)[C@H](C)NC(=O)c1ccc(Br)cc1	.	/	.	.	.	.
COc1cc(C(=O)Nc2ccc(Br)cc2C(=O)c2cc(OC)c(OC)c(OC)c2)cc(OC)c1OC	.	.	.	?	.	.
SMILES	SARS PLpro yeast	NS1 inh	Pf growth 96h	Pf growth 48h	Shiga toxin inh	CHX counter
Cc1ccc(OCC(=O)Nc2ccc(NC(=O)c3ccco3)cc2)c(C)c1	.	.	?	?	.	.
COc1ccc(CN(C)C(=O)C2CSC3(C)CCC(=O)N23)cc1OC (stereo not drawn)	.	/	?	.	/	/
C/C(=N\Nc1ncnc2sc(C)c(C)c12)c1ccccn1	.	.	0.0465µM	0.165µM	67.0	49.4
COc1ccc(-c2nnc(SC(C)C(=O)Nc3cccc(Cl)c3)o2)cc1 (stereo not drawn)	.	.	.	.	66.4	.
Cc1ccnc2nc(C(=O)OCC(=O)c3c[nH]c4ccccc34)nn12	.	.	.	.	.	.
Cc1cccc(S(=O)(=O)c2c(C)cc(C)[nH]c2=O)c1	.	.	.	.	.	30
CC(=O)Nc1ccc(S(=O)(=O)NCc2ccc3c(c2)cc(C)n3C)cc1	.	.	?	/	.	.
CC1CCCC(NC(=O)c2cccs2)C1C (stereo not drawn)	.	/	?	?	/	/

From PubChem
